Hits are enriched below; roughly 3.7% of the tested compounds scored in any of these assays.
B2AR arrestin = qHTS assay of beta-arrestin-biased ligands of beta2-adrenergic receptor; Potency, µM (titrated, usually from 46.1 µM), inactives show at the top dose activation, most hits filed as activators; actives 0.02% (n = 330,000); beta-arrestin recruitment to beta2AR, cell-based reporter; Beta-2 adrenergic receptor (Homo sapiens), P07550;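 note: potency is the fitted concentration of half-maximal effect; 0% = DMSO controls and full agonism = EC100 isoproterenol or metaproterenol; nearly all actives have a fitted effect of over 65% in size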
BRCA1 expr act = qHTS Assay to Identify Small Molecule Activators of BRCA1 Expression | MCF7-BRCA1-FFLuc reporter, luminescence, 48 h; response scale: scaled: vehicle 0%, 10 µM genistein 100% | Potency, µM (series often up to 46.1 µM), inactives show at the top dose activation, actives largely listed as activators | actives 1.1% (n = 380,000); note: potency is the fitted concentration of half-maximal effect; nearly all actives have a fitted effect of over 80% in size
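Using MCF7 cells harboring a BRCA1 firefly luciferase reporter, plated 2 h before compound pinning, the screen measured luminescence after 48 h incubation. Responses were normalized to DMSO and 10 microM genistein, then fitted for concentration-effect.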
PTHR1 agonist = qHTS for PTHR1 Agonists: Primary Screen | Parathyroid hormone/parathyroid hormone-related peptide receptor (Homo sapiens), Q03431 | actives 0.075% (n = 410,000) | HEK293 GP2 PTHR1 cells, GloSensor cAMP luminescence, 1 h | Potency, µM (doses to about 115 µM), without a hit: at the highest dose activation, most hits filed as activators; note: potency is the fitted concentration of half-maximal effect; nearly all actives have a fitted effect of over 55% in size
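HEK-293-derived GP2 cells expressing PTHR1 and a GloSensor cAMP reporter, 3,000/well, plated overnight, given luciferin plus IBMX (each 0.5 mM as added) for 1 h at 37 °C, then compound for 1 h at 37 °C. Luminescence was read after 15 min at room temperature.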
RGS4 inhibitor = Inhibitors of Regulator of G Protein Signaling (RGS) 4: qHTS; AID 504845, 2011; Transcreener GDP fluorescence polarization, RGS4-accelerated GTP hydrolysis; actives 0.039% (n = 390,000); Potency, µM (top dose mostly 114 µM), inactives show top-dose activity change, negative = inhibition, most hits filed as inhibitors; note: potency is the fitted concentration of half-maximal effect; % is set by controls: 0 for no effect and ±100 for the full control effect; nearly all actives have a fitted effect of over 75% in size
Target sequence (P49798 whole entry, looked up): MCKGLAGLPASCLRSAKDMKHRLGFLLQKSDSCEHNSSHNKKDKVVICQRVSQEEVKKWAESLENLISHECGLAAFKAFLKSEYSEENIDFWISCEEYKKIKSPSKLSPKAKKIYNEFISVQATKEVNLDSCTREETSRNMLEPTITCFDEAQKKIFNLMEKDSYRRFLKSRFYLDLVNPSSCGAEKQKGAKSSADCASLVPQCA
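MLSMR compounds (23 nl, pin-transferred) preincubated 10 min at room temperature with a 500nM (2x) first reagent, then RGS4 at 900nM (2x) plus Transcreener GDP mix added; fluorescence polarization (620/688 nm) read before and after 90 min at 30 °C.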
DRD3 antagonist = qHTS of D3 Dopamine Receptor Antagonist: qHTS | D(3) dopamine receptor (Homo sapiens), P35462 | D3R cells, DiscoveRx beta-arrestin luminescence, antagonist mode; hits give low values | max response, negative = inhibition, % | actives 2.5% (n = 360,000) | AID 652054, 2013; in the data active = max response below about -50%; inconclusive = no clear call, values can overlap the other calls; note: % is set by controls: 0 for no effect and ±100 for the full control effect
Target sequence (P35462 whole entry, looked up): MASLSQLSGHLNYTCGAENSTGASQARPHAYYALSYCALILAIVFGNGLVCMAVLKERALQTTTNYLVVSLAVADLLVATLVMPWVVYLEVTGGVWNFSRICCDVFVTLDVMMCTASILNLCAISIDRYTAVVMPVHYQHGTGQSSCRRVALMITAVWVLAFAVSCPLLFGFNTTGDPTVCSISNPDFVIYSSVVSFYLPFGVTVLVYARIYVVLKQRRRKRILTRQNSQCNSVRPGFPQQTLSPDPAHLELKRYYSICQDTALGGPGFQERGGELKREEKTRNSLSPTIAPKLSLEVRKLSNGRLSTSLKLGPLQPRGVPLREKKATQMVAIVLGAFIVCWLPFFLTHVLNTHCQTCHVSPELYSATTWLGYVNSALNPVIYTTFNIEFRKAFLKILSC
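Cells expressing the human receptor were seeded at 1500 cells/well, incubated overnight at 37 degrees C in 5% CO2, then exposed to library compounds with dopamine controls for 90 minutes at 37 degrees C before luminescent detection.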
D3 ag = qHTS of D3 Dopamine Receptor Agonist: qHTS. max activation, %. actives 0.58% (n = 410,000). D3R DiscoveRx beta-arrestin cells, luminescence, 90 min. D(3) dopamine receptor (Homo sapiens), P35462; in the data active = max activation above about 30%; note: 0% is about no effect
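Cells at 1500/well, incubated overnight, then treated with pinned compounds (dopamine as control) for 90 min at 37 degrees C. DiscoveRx reagent added for 30 - 60 minutes at room temperature; luminescence read.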
* marks the source's active call; other numbers are inactive results; i = inactive; ? = inconclusive; . = no result given; [ ] = another dose, or the depositor's remark. Unless noted, calls come from the whole dose curve; as a rule, active = well fitted curve in the direction sought with a large enough effect; inconclusive = small, poorly fitted or top-dose-only effect, or another doubt; inactive = no such curve, though single readings can be large; an effect the other way counts as inactive or inconclusive.

SMILES	B2AR arrestin	BRCA1 expr act	PTHR1 agonist	RGS4 inhibitor	DRD3 antagonist	D3 ag
O=S(=O)(c1ccc2ccccc2c1)N1CCN(C2CCN(Cc3ccccc3)CC2)CC1	-0.2%	-51.4%	i	-7.2%	-61.4*	-25.8
CC1(C)NC(=O)N(CC(=O)OCC(=O)N2CCN(S(=O)(=O)c3ccccc3)CC2)C1=O	-0.2%	-8.2%	i	-20.5%	10.5	10.1
Cc1cc(NS(=O)(=O)c2ccc(NC(=O)COc3ccccc3Br)cc2)no1	.	.	i	-14.1%	.	-1.2
Nc1nc(Cl)nc2c1ncn2C1OCC(O)C(O)C1O (stereo not given)	.	31.5%	i	-46.6%	-29.0	-15.4
COc1cc(CNCCc2c[nH]c3ccccc23)ccc1OCc1ccccc1F	-0.4%	-41.6%	-18.7%	-3.7%	-55.7*	-18.0
CN(CC1CCCN(CCc2cccc(C(F)(F)F)c2)C1)C(=O)c1cc2ccccc2o1 (stereo not given)	-0.4%	-56.1%	-27.6%	20.4%	-74.0*	-20.7
Cc1ccc(CN2CCN(c3cccc4[nH]ccc34)CC2)cc1	0.4%	-1.1%	i	8.6%	-82.3*	29.8
CCN(CC(=O)Nc1ccc(NC(C)=O)cc1)C(=O)CN1C(=O)NC2(CCCC2)C1=O	-0.1%	-16.0%	i	-15.6%	-0.2	5.0
CCN1CCN(c2ccc(NC(=O)c3cc(S(=O)(=O)N4CCCC4)ccc3Cl)cc2)CC1	-2.0%	-8.5%	-3.2%	-17.2%	12.1	-0.1
O=C1NC[C@@H](CCCCN2C[C@H](Cc3ccc(O)cc3)N(CCC3CCCCC3)C(=O)C2=O)N(Cc2ccccc2)C1=O	.	7.5%	19.6%	.	-7.0	19.1
CC(=O)N(c1ccc(Cl)cc1)c1c[nH]c2ccccc12	0.1%	-2.8%	27.6%[57.5 µM]	8.9%	-66.8*	-24.9
CC(/C=C/c1ccc(O)cc1)=N/O	-0.1%	12.6µM*	i	3.2%	0.4	7.1
Cc1cccc(Cn2cc(S(=O)(=O)c3ccc(Cl)cc3)c(=O)c3cc4c(cc32)OCO4)c1	.	.	-12.4%	5.4%	.	-6.9
Oc1cccc(-c2c3nc(c(-c4cccc(O)c4)c4ccc([nH]4)c(-c4cccc(O)c4)c4nc(c(-c5cccc(O)c5)c5ccc2[nH]5)CC4)C=C3)c1	.	.	.	.	.	-11.4
Cc1ccc(S(=O)(=O)CCC(=O)OCC(=O)c2cc(C)ccc2C)cc1	-0.2%	-33.6%	-11.0%	4.8%	4.3	-6.1
O=[N+]([O-])c1ccc(C(O)C23CN4CN(CN(C4)C2)C3)cc1 (stereo not given)	-0.2%	0.4%	-1.6%	13.6%	-68.5*	4.9
Cn1c(SCc2ccccc2F)nc2cccnc21	-0.7%	6.31µM*	-21.3%[57.5 µM]	-24.2%	36.6	18.1
COc1ccc([N+](=O)[O-])c(S(=O)(=O)c2ccccc2)n1	-0.5%	-85.4%	-92.0%	?	-75.6*	-44.8
CC1CCN(C(=O)CSc2nnc(-c3ccccc3)o2)CC1	.	.	i	-17.2%	.	3.7
Cc1cc(C(=O)N/N=C/c2cc(Cl)cc([N+](=O)[O-])c2O)c2ccccc2n1	0.8%	-84.4%	-14.0%	-21.0%	-66.0*	-5.7
CCCCn1c(N)c(N(Cc2ccccc2OC)C(=O)COc2ccccc2C#N)c(=O)[nH]c1=O	0.3%	-32.9%	-23.0%	29.4%	2.5	5.2
O=C(OCc1nc2ccccc2[n+]([O-])c1C(=O)c1ccccc1)c1cccnc1	10.9%	-24.3%	i	-6.7%	-54.7*	2.0
CCOc1ccc2nc(N3CCCC(C(=O)NCc4ccc(OC)cc4)C3)sc2c1 (stereo not given)	.	.	i	1.2%	.	8.2
c1ccc(-n2cnnc2SCc2cn3ccsc3n2)cc1	-1.0%	-0.1%	i	-8.0%	10.0	3.8
COc1ccc(NC(=O)NC2(C(=O)N3CCN4CCCC4C3)CCCCC2)cc1 (stereo not given)	0.8%	27.9%	-20.6%	-14.2%	1.4	31.1*
SMILES	B2AR arrestin	BRCA1 expr act	PTHR1 agonist	RGS4 inhibitor	DRD3 antagonist	D3 ag
Cc1cc(NC(=O)c2cc(C3CC3)on2)no1	-0.3%	6.31µM*	i	-13.8%	34.5	2.7
Cc1cccc(C)c1NC(=O)C1=C(O)c2ccccc2N(C)S1(=O)=O	-0.2%	-0.6%	-19.0%[57.5 µM]	-6.8%	-51.6*	5.6
CCC(=O)c1ccc2c(c1)N(CCCN1CCN(CCO)CC1)c1ccccc1S2	.	.	.	.	.	-13.3
COC(=O)c1cc(S(=O)(=O)N2CCCCC2)c[nH]1	0.4%	-0.3%	i	17.5%	28.2	-0.4
CCCC1NC(=O)c2cccnc2-n2c1nc1ccc(C)cc1c2=O (stereo not given)	.	-0.8%	-3.3%	.	-21.1	-9.3
COc1ccc(S(=O)(=O)N2CCN(c3ccccc3OC)CC2)cc1OC	0.0%	-11.1%	i	-0.4%	1.2	0.2
CN(CCN1CCc2ccccc2C1)Cc1nc(Cc2ccccc2F)no1	-0.4%	-5.0%	-0.6%	-18.6%	-59.4*	-16.8
Cc1ccc(N=Nc2c(N)n[nH]c2N)cc1	0.1%	10µM*	-7.5%	-1.9%	?	-0.3
Cc1ccc(S(=O)(=O)N2CCC(C(=O)NCC3CCCCC3)CC2)cc1	-0.1%	-14.3%	-25.6%	-3.3%	-64.6*	-15.3
CN(CCN1CCc2ccccc2C1)Cc1nc(-c2ccc3c(c2)OCO3)no1	-1.0%	-1.1%	i	6.1%	-70.3*	-20.0
C=C1CC[C@H](O)CC1=C/C=C1\CCC[C@]2(C)[C@@H]([C@H](C)CC[C@@H](O)C(C)(C)O)CC[C@@H]12	.	.	.	.	.	6.3
COc1ccc(C(=O)NCCN2CCOCC2)c(OC)c1	-1.1%	-5.8%	-1.7%	-21.9%	8.9	-10.1
Cc1nc(-c2ccc(NC(=O)c3ccccc3)cc2)cs1	0.0%	?	-34.8%	5.6%	-9.2	5.4
O=C(Nc1nc(-c2ccc(S(=O)(=O)N3CCOCC3)cc2)cs1)c1ccccc1	-0.1%	-71.7%	-36.3%	13.2%	11.1	9.0
CSc1ccc(CN2CCC(C)(Oc3cccc(F)c3)C2)cc1 (stereo not given)	.	1.7%	-6.0%	.	-91.9*	-21.9
O=C(N/N=C\c1ccc(F)cc1)c1ccc(F)cc1	-0.1%	11.2µM*	-8.0%	6.0%	-3.2	-0.8
